Screening data: PubChem, The Scripps Research Institute Molecular Screening Center
Only some compounds are listed: those with a hit (about 0.83% of all), similar ones and a draw of the others.
NR2F2 inh – blocks human COUP-TFII nuclear receptor; AID 686940; P24468; HEK293T NGFI-A luciferase reporter, luminescence; inhibition, % at 8.6 µM; 370,000 compounds, 0.7% hits;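 active means inhibition above a per-plate cutoff, mean inhibition of test wells between control levels plus 3 SD, cut at about 38% in these data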;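 further: cells cotransfected with COUP-TFII expression vector driving the NGFI-A reporter; 0% = median of COUP-TF2 test wells and 100% = reporter-only cells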
LRH-1 inv ag – suppresses constitutive activity of human LRH-1; O00482; HEK293T StAR-luciferase reporter, LRH-1 transfected, 24 h; inhibition, % at 3.6 µM; 360,000 compounds, 0.13% hits;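 active means inhibition above the mean inhibition of all tested compounds plus 3 SD, cut at about 73% in these data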;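 further: 0% = DMSO wells and 100% = reporter-only cells lacking LRH-1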
SRC2 inh – inhibits human steroid receptor coactivator 2. Q15596. HEK293 GAL4-SRC2 luciferase reporter, luminescence. inhibition, % at 9 µM. 370,000 compounds, 0.17% hits. AID 651957;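 active means inhibition above the mean inhibition of all tested compounds plus 3 SD, set per campaign, cut at about 52% in these data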;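 further: 0% = DMSO treated cells and 100% = cells given Gossypol at 36 µM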
SRC1 inh – inhibits human SRC1 coactivator; inhibition, % at 3.6 µM; HEK293 GAL4-SRC1 luciferase reporter, luminescence; AID 588354; 360,000 compounds, 0.12% hits;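 active means inhibition above the campaign mean plus 3 SD, with each screening campaign given its own cutoff, cut at about 60% in these data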;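 further: 0% = DMSO treated cells and 100% = gossypol at 36 µM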
SRC3 inh – inhibitors of human steroid receptor coactivator 3 (SRC3) | inhibition, % at 3.6 µM | AID 588352 | HEK293 GAL4-SRC3 luciferase reporter, luminescence | 360,000 compounds, 0.17% hits | Q9Y6Q9;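 active means inhibition above a per-campaign cutoff, the mean of all compounds plus 3 SD, cut at about 60% in these data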;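 further: 0% = DMSO-treated cells and 100% = gossypol-treated cells at 36 µM; higher means less SRC3-driven luciferase light from the GAL4 reporter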
VP16 Luc counter – VP16 inhibition counter-screen for COUP-TFII | inhibition, % at 8.5 µM | shares compounds with NR2F2 inh | 2,500 compounds, 25% hits | HEK293 Gal4-VP16 luciferase reporter, luminescence; in the data active means inhibition above about 13%
NR2F2 inh conf – confirmation of human COUP-TFII (NR2F2) inhibitors | shares compounds with NR2F2 inh | inhibition, % at 8.5 µM | 2,500 compounds, 45% hits | HEK293 NGFI-A luciferase reporter, luminescence | AID 687008;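 active means mean inhibition over three repeats above a set limit taken from the earlier primary screen, cut at about 38% in these data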;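 further: 100% = cells given the luciferase reporter alone without the COUP-TF2 vector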
* marks the source's active call; other numbers are inactive results; i = inactive; / = not tested or not shown.

SMILES | NR2F2 inh | LRH-1 inv ag | SRC2 inh | SRC1 inh | SRC3 inh | VP16 Luc counter | NR2F2 inh conf
Cc1c(CCC(=O)N2CCC(C(=O)O)(c3ccccc3)CC2)c(=O)oc2cc3oc4c(c3cc12)CCCC4 | 53.4* | 3.1 | 57.6* | 0.8 | -21.4 | 37.0* | 34.9
CC1(C)CC2CC(C)(CN2S(=O)(=O)c2ccc(C(=O)Nc3cccc(S(=O)(=O)N4CCOCC4)c3)cc2)C1 (stereo unspecified) | 68.4* | 43.8 | 20.2 | 7.5 | 23.7 | 0.5 | 62.8*
O=C(Nc1ccc2nc3n(c(=O)c2c1)CCCCC3)c1c(F)ccc([N+](=O)[O-])c1F | 42.7* | 4.1 | 71.3* | -156.4 | 0.0 | 60.2* | 78.7*
O=C(Nc1ccncc1)c1ccc(-c2ccccc2)cc1 | 62.0* | -8.1 | -35.0 | -30.7 | 8.0 | -87.4 | 33.1
Cc1ccc(COc2ccc(/C=N/NC(=O)c3ccc(CN4CCOCC4)cc3)cc2)cc1 | 14.7 | 15.1 | -8.2 | -13.2 | -0.3 | / | /
Cc1ccc(NC(=O)/C=C/c2ccco2)cc1S(=O)(=O)N1CCCCCC1 | 50.3* | -14.1 | 21.1 | -9.4 | 22.9 | 0.0 | 30.6
CCCCC(=O)c1ccc(O)cc1O | 102.5* | -7.2 | -23.3 | -28.2 | 8.7 | -10.4 | 3.5
CC(C)(C)C1CCc2c(sc(NC(=O)CSc3ncn[nH]3)c2C#N)C1 (stereo unspecified) | -3.6 | -1.0 | 6.4 | 15.0 | 1.9 | / | /
Cc1ccc(-n2c(SCC(=O)c3ccc(F)cc3)nnc2-c2cnccn2)cc1 | 14.7 | / | -27.7 | / | / | / | /
CN(C)c1ccc(CCc2ccc(N)cc2)cc1 | 58.6* | 9.7 | 44.7 | -3.8 | 15.3 | 39.5* | 18.9
CCSc1nc2ccccc2n1C(=O)/C=C/c1ccc(OC)c(OC)c1 | 57.5* | -3.7 | 32.5 | -5.4 | 23.6 | 12.5 | 66.7*
CCOc1ccc(CN2CCN(C(=O)c3ccccc3)CC2)cc1 | 25.4 | 12.4 | 11.7 | -3.0 | 6.7 | / | /
CN(C)S(=O)(=O)c1cccc(NC(=O)c2cccc(S(=O)(=O)N3CCc4ccccc43)c2)c1 | 42.5* | 20.8 | -1.5 | -5.4 | 0.7 | -3.5 | 18.3
CCOC(=O)[C@@]12CN(C(=O)OC(C)(C)C)CC=C1N(Cc1ccc(OC)cc1)C(=O)[C@H]2CC(=O)NCc1cccc2ccccc12 | 3.2 | / | -8.0 | / | / | / | /
O=C(Nc1nccs1)c1ccc(S(=O)(=O)NCc2cccs2)cc1 | 14.0 | -8.2 | 0.8 | 0.1 | -9.6 | / | /
COc1ccc(C[C@@H]2OC3(C=CC(=O)C=C3)O[C@H]2Cc2ccc(OC)cc2)cc1 | / | 56.3 | / | i | -371.5 | / | /
COC(=O)c1ccc(NC(=O)c2ccc(CN3CCOCC3)cc2)cc1 | 47.5* | 21.5 | 9.5 | -1.7 | 1.4 | -3.9 | 15.8
CC(Sc1nc2ccccc2c(=O)n1CC1CCCO1)C(=O)N(C)Cc1ccccc1 (stereo unspecified) | -5.5 | 5.2 | -13.4 | -15.5 | 0.1 | / | /
CCCCNC(=O)COC(=O)c1c2c(nc3ccccc13)/C(=C/c1cccs1)CC2 | 30.6 | 46.3 | -7.7 | -2.3 | -14.7 | / | /
O=C(Nc1ccc(N2CCN(C(=O)c3ccccc3)CC2)c(Cl)c1)c1ccco1 | 15.9 | 2.6 | 8.6 | 7.6 | 12.2 | / | /
C[C@H](O)[C@@H]1CN2CCc3c([nH]c4c(-c5ccccc5)cccc34)[C@@H]2C[C@@H]1N(C)C(=O)c1ccco1 | 21.1 | / | -12.3 | / | / | / | /
CC(=O)c1cc(-c2ccccc2)n(CC(=O)NCc2ccc(Cl)cc2)c1C | 28.4 | / | 14.4 | / | / | / | /
Cn1nccc1C(=O)NC1CCCc2c1cnn2-c1ccc(C(C)(C)C)cc1 (stereo unspecified) | 69.5* | 44.9 | 26.1 | 11.5 | 33.7 | -3.7 | 68.6*
CC1(C)CC(N2CCOCC2)=CC(=S)N1 | / | -5.2 | / | -12.0 | 3.1 | / | /
O=C(CSc1nnc(COc2ccccc2)n1-c1ccc(Cl)cc1)Nc1ccc(OCc2ccccc2)cc1 | -10.6 | / | -25.3 | / | / | / | /
SMILES | NR2F2 inh | LRH-1 inv ag | SRC2 inh | SRC1 inh | SRC3 inh | VP16 Luc counter | NR2F2 inh conf
O=C(OCC12CC3CC(CC(C3)C1)C2)c1ccc(NCc2cc(O)ccc2O)cc1 | 79.7* | 65.1 | 84.6* | 18.3 | 72.7* | 78.9* | 99.4*
Cc1ccc(S(=O)(=O)N2CCC(=O)N(CCOCc3ccccc3)CC2)cc1 | -2.9 | 20.2 | 2.1 | -9.3 | -4.7 | / | /
N#Cc1c(NC(=O)CSc2ncn[nH]2)sc2c1CCCC2 | 76.8* | 38.8 | 75.2* | 23.2 | 25.9 | 78.5* | 74.3*
O=C(NCCc1ccc(F)cc1)c1ccc(Sc2ccccc2Cl)c([N+](=O)[O-])c1 | 6.7 | / | 8.9 | / | / | / | /
CCN(CC)S(=O)(=O)c1ccc(Oc2ccc(S(=O)(=O)N(CC)CC)cc2)cc1 | 38.3* | 22.4 | 16.1 | 2.0 | 12.4 | 3.3 | 8.6
O=C(Nc1cccc(O)c1)c1cc(-c2ccc3c(c2)OCO3)on1 | 43.1* | -51.0 | 18.9 | -20.5 | -18.1 | -2.4 | 16.0
C#CCN(C[C@@H]1[C@@H](OC(=O)NCC2CCCCC2)[C@@H](OC(=O)NCC2CCCCC2)Cn2c(=O)ccc(=O)n21)S(=O)(=O)c1ccc(C)cc1 | 53.7* | 59.0 | 31.4 | -4.9 | 6.8 | 45.2* | 57.2*
CN1CCC(N[C@@H](Cc2ccccc2)C(=O)NCCCc2ccccc2)(C(=O)NCCc2c[nH]c3ccccc23)CC1 | -25.3 | / | / | / | / | / | /
CCCC(=O)NC(c1ccc(C(C)C)cc1)c1ccc2cccnc2c1O (stereo unspecified) | -4.0 | 35.3 | 32.2 | -9.2 | 54.2 | / | /
CCCOc1ccc(/C=N/Nc2cccc([N+](=O)[O-])c2)c(O)c1 | -35.1 | -58.4 | -69.2 | -54.1 | -38.9 | / | /
O=C1NN(c2ccccc2)C(=O)C1=Cc1ccccc1O | -4.6 | -9.3 | -10.5 | 4.2 | -47.5 | / | /
c1nc(NCc2ccc3c(c2)OCO3)c2cc(-c3ccoc3)ccc2n1 | 39.3* | 16.9 | 27.1 | 51.1 | 60.4 | -19.4 | 9.8
COc1ccc(Cl)cc1Nc1nc(-c2sc(NC(=O)C(C)(C)C)nc2C)cs1 | 40.7* | 38.0 | -33.4 | 72.4* | 60.8 | -5.1 | 41.6*
CCOC(=O)[C@@]12CCCC3=C1N(CCC3)C(=O)[C@H]2CC(=O)N1CCCC1 | 5.9 | / | 4.6 | / | / | / | /
O=C(NCc1c(F)cccc1F)C1CCC(CNS(=O)(=O)c2cccc3cccnc23)CC1 (stereo unspecified) | 1.2 | / | 3.5 | / | / | / | /
O=C(c1cc(COc2ccc3ncccc3c2)on1)N1CCCCCC1 | 43.0* | 33.8 | 10.7 | 12.4 | 26.4 | 3.7 | 49.2*
OC(CCN1CCCCC1)(c1ccccc1)C1CC2C=CC1C2 (stereo unspecified) | 11.6 | / | 9.3 | / | / | / | /
CN(C)CCCN1C(=O)c2cccc3cccc(c23)C1=O | -4.3 | -13.8 | -15.5 | 2.0 | 1.8 | / | /
CN(CCO)c1ccc2c(c1)Oc1ccccc1CN(Cc1cn(Cc3ccc(C(F)(F)F)cc3)nn1)S2(=O)=O | -21.2 | / | 9.2 | / | / | / | /
Cc1scc(C(=O)N/N=C/c2ccco2)c1C | -30.8 | -54.6 | -43.4 | -74.7 | -72.2 | / | /
COc1ccc(N2CCN(C(=O)c3ccc(CNS(=O)(=O)c4ccc(C)cc4)cc3)CC2)cc1 | 9.6 | -14.1 | 14.4 | 3.7 | 4.2 | / | /
